Source: PubChem BioAssay (NCI)
Compounds without any hit were thinned out: in the full panel of roughly 83,000, 20% have a hit.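 Testing used 96-well plates and a 48-hour single-concentration exposure. Example: -40 means 40% of the starting cells died.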 The source made the active and inactive calls. How the source made its calls: active means growth percent below 10; inactive means the rest.

Columns and labels:
Test in all cases: NCI-60 one-dose screen, 48 h (100 = growth as untreated, 0 = no growth, -100 = all killed)
Conditions in all cases: 10 µM unless noted
[1] = test system: HCT-15 colon
[2] = test system: HT29 colon
[3] = test system: SNB-75 CNS
[4] = test system: U251 CNS
[5] = test system: PC-3 prostate
[6] = test system: SK-MEL-5 melanoma
[7] = test system: UACC-62 melanoma
[8] = test system: LOX IMVI melanoma
[9] = test system: SK-MEL-28 melanoma
[10] = test system: SK-MEL-2 melanoma
[11] = test system: EKVX NSCLC
[12] = test system: SN12C renal
[13] = test system: UO-31 renal
[14] = test system: TK-10 renal
[15] = test system: ACHN renal
[16] = test system: CAKI-1 renal
[17] = test system: A498 renal
[18] = test system: CCRF-CEM leukemia
[19] = test system: MOLT-4 leukemia
[20] = test system: SNB-19 CNS

Measured: growth

Nc1cc2ccncc2c2ccccc12
inactive: [1] 75.1% | [2] 65.2% | [3] 116% | [4] 81.1% | [5] 83.1% | [6] 76.9% | [7] 60.7% | [8] 50.8% | [9] 103% | [10] 45.5% | [11] 60.4% | [12] 52.7% | [13] 51.6% | [14] 80.6% | [15] 36.4% | [16] 58.2% | [17] 67.5% | [18] 66.9% | [19] 50.2%

CSc1[nH]c2ncnc(N)c2c1C#N
inactive: [1] 99% | [2] 97.9% | [3] 82.5% | [4] 107% | [5] 110% | [6] 99.9% | [7] 85.9% | [8] 109% | [9] 120% | [10] 91% | [11] 83.2% | [12] 99.4% | [13] 76% | [14] 85.4% | [15] 97.4% | [16] 37.7% | [17] 125% | [18] 110% | [19] 89.7%

COc1ccc(-c2cn3c(-c4ccc(OC)cc4)cnc3c(Oc3ccc4c(C)cc(=O)oc4c3)n2)cc1
inactive: [1] 63.4% | [2] 25.4% | [3] 14.3% | [4] 22.6% | [5] 17.7% | [6] 28.6% | [7] 50.1% | [10] 49.4% | [11] 50.2% | [12] 24.5% | [13] 75% | [14] 35.7% | [15] 58.1% | [16] 71.7% | [17] 52.4% | [18] 93.2%
active: [8] 8.02% | [9] -17.4%

COC(=S)SCN(CSC(=S)OC)c1ccc(Cl)cc1
inactive: [1] 86.3% | [2] 102% | [3] 58.9% | [4] 90.9% | [5] 99.3% | [6] 83.6% | [7] 58% | [8] 73.4% | [9] 102% | [10] 106% | [11] 70.3% | [12] 80.7% | [13] 66.5% | [14] 109% | [15] 75.3% | [16] 62.8% | [17] 86.8% | [18] 77.7% | [19] 81.7%

CN1CCN(Cc2ccc(NC(=O)c3[nH]ncc3Nc3ncnc4sccc34)cc2)CC1
inactive: [2] 17% | [4] 16.4% | [9] 17.8% | [11] 16.1% | [13] 14.8% | [14] 16.3%
active: [1] 7.97% | [3] -32.5% | [5] 6.12% | [6] -5.05% | [7] 8.83% | [8] -1.47% | [10] 7.08% | [12] 4.54% | [15] 1.08% | [16] 6.37% | [17] -35.5% | [18] 8.16%

CCCCOc1ccc(NC(=O)n2nc(NC(C)=O)c3cc(NC(C)=O)ccc32)cc1
inactive: [1] 88.9% | [2] 85.5% | [3] 114% | [4] 96.2% | [5] 76.6% | [6] 101% | [7] 91.8% | [8] 98.5% | [9] 126% | [10] 95% | [11] 68.7% | [12] 92.2% | [13] 80.9% | [14] 89.9% | [15] 95.3% | [16] 89.2% | [17] 105% | [18] 62.1% | [19] 52%

CCCCCCCCCCNC(=O)CCl
active: [16] -59.4%
inactive: [1] 72.4% | [2] 84.2% | [3] 45.5% | [4] 69.8% | [5] 66.1% | [6] 72.9% | [7] 73.8% | [8] 50.9% | [9] 105% | [10] 85.7% | [11] 95.9% | [12] 63.8% | [13] 58.1% | [14] 83.8% | [15] 78% | [17] 85.9% | [18] 57.8% | [19] 54.8%

COc1ccc(CCN2CC=Cn3c2nc2ccccc2c3=O)cc1
inactive: [1] 15.9% | [2] 12.9% | [3] 37.1% | [4] 27.6% | [5] 34.1% | [7] 31.8% | [8] 14.1% | [9] 78.7% | [10] 46.5% | [11] 64.9% | [12] 32.6% | [13] 35.2% | [14] 77.6% | [15] 26.7% | [16] 26.9% | [18] 18.7% | [19] 19%
active: [6] -13.8% | [17] -7.45%

O=C1Nc2ccccc2C12CC(c1ccc(Cl)cc1)=NN2 (stereo not drawn)
inactive: [1] 97.7% | [2] 97.1% | [3] 76% | [20] 90.9% | [5] 78.2% | [7] 95% | [8] 99.5% | [9] 97.7% | [12] 88.8% | [13] 69.2% | [14] 115% | [15] 91% | [16] 74.6% | [17] 99.6% | [18] 88.3% | [19] 83.8%

CCCCNP1(NCCCC)=NP(NCCCC)(NCCCC)=NP(NCCCC)(NCCCC)=NP(NCCCC)(NCCCC)=N1
inactive: [1] 99.3% | [2] 11.9% | [4] 11% | [7] 20.3% | [9] 37.4% | [12] 20.1% | [13] 37.6% | [14] 13.6% | [15] 33.9% | [16] 64.4%
active: [3] 8.44% | [5] -6.45% | [6] -93.8% | [8] 1.62% | [10] -23.1% | [11] -17.2% | [17] 4.56% | [18] -16.8% | [19] -38.5%

CCNS(=O)(=O)c1ncnc2nc[nH]c12
active: [4] -14%
inactive: [1] 94.3% | [2] 114% | [3] 122% | [5] 85.2% | [6] 113% | [7] 94.7% | [8] 22% | [9] 143% | [10] 109% | [11] 104% | [12] 112% | [13] 85.8% | [14] 122% | [15] 119% | [16] 94.9% | [17] 110% | [18] 91.1% | [19] 122%

Cn1c2ccccc2c2c3c(c4c5ccccc5[nH]c4c21)C(=O)N(N)C3=O
inactive: [1] 68.2% | [2] 60.3% | [3] 63.9% | [4] 37.3% | [5] 59.6% | [6] 31% | [7] 22.6% | [8] 23.4% | [9] 66.5% | [10] 99.7% | [11] 77.3% | [12] 52.2% | [13] 34.8% | [14] 82.5% | [15] 14.2% | [16] 30.7% | [17] 60% | [18] 26.4% | [19] 21.1%

COc1ccc(-c2cc(-c3cccnc3)nc3sc4c(=O)n(-c5ccc(C)cc5)cnc4c23)cc1OC
inactive: [1] 94.2% | [2] 104% | [3] 74.9% | [4] 103% | [5] 91.2% | [6] 94.2% | [7] 97.3% | [8] 97.9% | [9] 89.3% | [10] 108% | [11] 86.4% | [12] 92.2% | [13] 82% | [14] 111% | [15] 88.1% | [16] 76.3% | [17] 91% | [18] 105% | [19] 97.4%

CCOC(=O)c1c2ncccc2n2c(=O)n(-c3ccc(Cl)cc3)nnc12
inactive: [1] 96.6% | [2] 108% | [3] 86.7% | [4] 95.1% | [5] 95.6% | [6] 85.8% | [7] 46.6% | [8] 41.1% | [9] 115% | [10] 108% | [11] 68.7% | [12] 103% | [13] 61% | [14] 154% | [15] 77.9% | [16] 73.9% | [17] 106% | [18] 72% | [19] 86.8%

Cc1ccc(SCN2CCN(c3cccc(Cl)c3)CC2)cc1
inactive: [1] 93.1% | [2] 110% | [3] 85.4% | [4] 89.1% | [5] 101% | [6] 93.7% | [7] 89% | [8] 81.6% | [9] 120% | [10] 102% | [11] 90.2% | [12] 75.6% | [13] 86.6% | [14] 97.7% | [15] 104% | [16] 70.7% | [17] 85.5% | [18] 38.7% | [19] 83.4%

CC1(C)CC(C(=O)OCCCCCCCCCCC[P+](c2ccccc2)(c2ccccc2)c2ccccc2)C(C)(C)N1O (stereo not drawn)
inactive: [1] 88.5% | [4] 110% | [8] 117% | [15] 109%
active: [2] -33.9% | [3] -57.9% | [5] -70.1% | [6] -97.6% | [7] -69.3% | [9] -95.2% | [10] -45.8% | [11] -32.6% | [12] -36% | [13] -74.4% | [14] -72.1% | [16] -57.9% | [17] -94.8% | [18] -32.8% | [19] -56.9%

CN(CC(=O)N(Cc1ccc(C2CCCCC2)cc1)c1ccc(C(=O)NO)cc1)S(=O)(=O)c1c(F)c(F)c(F)c(F)c1F
active: [1] -35.4% | [2] 0.552% | [8] -8.7%
inactive: [3] 84.5% | [4] 48.8% | [5] 88.1% | [6] 99.6% | [7] 94.5% | [9] 86.8% | [10] 81.2% | [11] 106% | [12] 86.1% | [13] 69.1% | [14] 87.4% | [15] 79.6% | [16] 87.4% | [17] 95.7% | [18] 41.9% | [19] 39.2%
